Only a selection was taken, and hits are over-represented in it overall.
Methyltransferases = Primary Screen for Target Class Profiling of Small Molecule Inhibitors of Methyltransferases | purified enzyme, MTase-Glo SAH luminescence; stronger effect = lower value | calls only at 40 µM | 25,000 tested, 3.9% active; call rule not given here
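Each enzyme was assayed with SAM and its substrate. SAH formation detected by MTase-Glo luminescence; single-point 40 uM screen[…].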
Starred values were filed as active, the others as inactive; ! = not confirmed by another sample. On the % scale 0 is the no-effect control and ±100 the full control effect.

Screening Cn1c(=O)c(-c2c(Cl)cccc2Cl)cc2cnc(Nc3ccc(N4CCOCC4)cc3)nc21 returned Methyltransferases inactive.
For COc1ccc(CNC(=O)C2(C)Cn3cnc(C(=O)NCc4cccc(OC)c4)c3C(=O)N2C2CC2)cc1 (stereo unspecified) the results were Methyltransferases inactive.
CC1(C(=O)NC2CCCCCC2)Cn2nc(-c3cccs3)cc2C(=O)N1c1ccccc1F (stereo unspecified) was read as Methyltransferases inactive.
CCCn1c(=O)c2ccc(C(=O)NC(C)C)cc2n2c(=O)n(CC(=O)Nc3ccc(Cl)cc3)nc12 was read as Methyltransferases inactive.
Screening CN1C(=O)c2cc(C(=O)NCc3ccccc3F)nn2CC1(C)C(=O)NC1CCCC1 (stereo unspecified) returned Methyltransferases inactive.
`COCCN1C(=O)c2c(NC(C)=O)c3cc(OC)ccc3n2CC1(C)C(=O)NC1CCCCCC1` (stereo unspecified) gave Methyltransferases inactive.
For CCCN1C(=O)c2c(C(=O)NCc3cccc(F)c3)ncn2CC1(C)C(=O)NCCC(C)C (stereo unspecified) the results were Methyltransferases inactive.
CC1=CC(=O)CC(C)(C)[C@@]1(O)CC[C@@H](C)O[C@@H]1O[C@H](CO)[C@@H](O)[C@H](O)[C@H]1O was read as Methyltransferases inactive.
For CCCN1CCN(CCCNC(=O)c2cc3n(n2)CC(C)(C(=O)NC2CCCC2)N(C)C3=O)CC1 (stereo unspecified) the results were Methyltransferases inactive.
CC(C)(C)c1ccc(-c2nc3ccccc3[nH]2)cc1 was read as Methyltransferases active.
CC1(CO)CC(O)C2(C)CCC3(C)C(=CCC4C5(C=O)CCC(OC6OC(C(=O)O)C(O)C(O)C6OC6OC(C(=O)O)C(O)C(O)C6O)C(C)(C)C5CCC43C)C2C1 (stereo unspecified) was read as Methyltransferases active.
Screening CC(=O)NCCCCn1c2c(c3ccccc31)C(=O)NCC2 returned Methyltransferases active.
Screening COc1cccc(C(=O)N2CCN(C(=O)COc3cccc(C)c3)CC2)c1OC returned Methyltransferases inactive.
COc1ccc2c(c1)c(-n1cccc1)c1n2CC(C)(C(=O)NC2CCCCC2)N(Cc2ccc(Cl)cc2)C1=O (stereo unspecified) was read as Methyltransferases inactive.
`COCCCN1C(=O)c2cc3occc3n2CC1(C)C(=O)NC1CCCCCCC1` (stereo unspecified) gave Methyltransferases inactive.
Screening COCCCNC(=O)c1ccc(Cn2c(=O)c3ccccc3n(Cc3ccc(C(C)C)cc3)c2=O)cc1 returned Methyltransferases inactive.
For O=C1NC(=O)c2c1c(-c1ccccc1)cc1[nH]c3ccc(O)cc3c21 the results were Methyltransferases active.
`COc1cc2nc(N3CCN(C)CC3)nc(NC3CCN(Cc4ccccc4)CC3)c2cc1OC` gave Methyltransferases active!.
For C=CCNC(=O)c1ccc2c(=O)[nH]c3c(C(=O)NC(C)C)sc(=S)n3c2c1 the results were Methyltransferases inactive.
`Nc1ncnc2c1ncn2[C@@H]1O[C@H](COP(=O)(O)CP(=O)(O)OP(=O)(O)O)[C@@H](O)[C@H]1O` gave Methyltransferases inactive.
COc1ccc(-c2cc3n(n2)CC(C)(C(=O)NCc2ccccc2)N(c2ccc(F)cc2)C3=O)cc1 (stereo unspecified) was read as Methyltransferases inactive.
Cc1ccc(C)c(N2CCN(S(=O)(=O)c3cc4c(cc3C)n(C)c(=O)n4C)CC2)c1 was read as Methyltransferases inactive.
CCCn1c(=O)c2ccc(C(=O)NCC(C)C)cc2n2c(=O)n(CC(=O)c3cccc(Cl)c3)nc12 was read as Methyltransferases inactive.
`CCc1cc2c(cc3n2CC(C)(C(=O)NC2CCCCCC2)N(c2ccccc2C)C3=O)s1` (stereo unspecified) gave Methyltransferases inactive.
For O=C(Nc1cc2cc[nH]c2cn1)c1ccccc1 the results were Methyltransferases active.
`CCCN(CCC)CCCN1C(=O)c2cc3oc(C)cc3n2CC1(C)C(=O)NC1CCCCCC1` (stereo unspecified) gave Methyltransferases inactive.
COc1cc2ncnc(Nc3cccc(O)c3)c2cc1OC was read as Methyltransferases inactive.
`Cc1ccc(CN2C(=O)c3cc4sccc4n3CC2(C)C(=O)NC2CCCCC2)cc1` (stereo unspecified) gave Methyltransferases inactive.
Screening C=CC(=O)Nc1cccc(Nc2nc(Nc3ccc(NC4CN(CCF)C4)cc3OC)ncc2C(F)(F)F)c1 returned Methyltransferases inactive.
`CCOC(=O)c1cc2n(n1)CC(C)(C(=O)NCc1ccc(C)cc1)N(c1ccc(C)cc1C)C2=O` (stereo unspecified) gave Methyltransferases inactive.
`COc1ccccc1CNC(=O)CCc1nnc2n(CC(C)C)c(=O)c3ccccc3n12` gave Methyltransferases inactive.
O=C(c1ccncc1)N1CCCC(CN2CCCC2)CC1 (stereo unspecified) was read as Methyltransferases inactive.
Screening CC1(C(=O)NC2CCCC2)Cn2c(ccc2-c2ccco2)C(=O)N1Cc1ccc2c(c1)OCO2 (stereo unspecified) returned Methyltransferases inactive.
`Cn1ccc2cc3c(cc21)CCN3C(=O)Nc1cccnc1` gave Methyltransferases active.
COc1ccc(-c2cc3n(n2)CC(C)(C(=O)NCc2ccccc2)N(CCc2ccc(Cl)cc2)C3=O)cc1 (stereo unspecified) was read as Methyltransferases inactive.
For Cc1ccccc1NC(=O)Cn1nc2n(C)c(=O)c3ccc(C(=O)NC4CCCCC4)cc3n2c1=O the results were Methyltransferases inactive.
Screening CN1c2cc(C(=O)NC3CCCCCC3)ccc2C(=O)N2CCCC21 (stereo unspecified) returned Methyltransferases inactive.
Screening CC(C)NC(=O)c1ccc2c(=O)nc3c(-c4cccc(F)c4)n[nH]n3c2c1 returned Methyltransferases inactive.
`O=C1NC2CCCCN2C12CCN(CCCN1c3ccccc3CCc3ccc(Cl)cc31)CC2` (stereo unspecified) gave Methyltransferases active.
COc1ccc2c(c1)C[C@H](C(=O)Nc1ccc(-c3cn[nH]c3)cc1OCCN(C)C)CO2 was read as Methyltransferases active.
`CC1CCN(S(=O)(=O)c2ccc3c(ccn3CC(=O)NCCc3ccco3)c2)CC1` gave Methyltransferases inactive.
Clc1ccc(CNc2nc3c(-c4ccccc4)nnn3c3ccccc23)cc1 was read as Methyltransferases inactive.
`CCOC(=O)c1cc2n(n1)CC(C)(C(=O)NC1CCCCCC1)N(c1ccc(F)cc1C)C2=O` (stereo unspecified) gave Methyltransferases inactive.
Screening Cn1c(=O)c2ccc(C(=O)NC3CCCC3)cc2n2c(=O)n(CC(=O)Nc3cccc(F)c3)nc12 returned Methyltransferases inactive.
